# Where “and” joins values, the source holds several entries; their conditions need not be identical. Identical values can stand only once. Inconclusive results are not listed. Calls of active or inactive are those of the source. Rule for the calls, unless noted: active = hit-call score of the fitted dose curve at least 0.9, where 1 is the maximum; inactive = score below 0.9.
# What was measured:
# [1] = read-out: Macrophage colony-stimulating factor (MCSF), CSF1 (gene 1435); experiment: BSK_LPS_MCSF: BioMAP Diversity Plus: LPS Assay for Macrophage colony-stimulating factor (MCSF) Biomarker Activity (AID 2283083); details: primary human HUVEC with PBMC; actives raise or lower the signal
# Method in brief: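 HUVEC + PBMC co-culture (human primary), 24 h post-dose; M-CSF by ELISA; gain/loss of signal fitted bidirectionally vs DMSO baseline.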
# [2] = read-out: Tissue Factor, F3 (gene 2152); experiment: BSK_LPS_TissueFactor: BioMAP Diversity Plus: LPS Assay for Tissue Factor Biomarker Activity (AID 2283084); details: primary human HUVEC with PBMC; actives raise or lower the signal
# Method in brief: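 HUVEC/PBMC co-culture, LPS-activated; CD142 ELISA read 24 h post-dose; bidirectional curve fit vs DMSO negative control.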
# [3] = read-out: Tumor necrosis factor (Homo sapiens) (UniProt P01375); experiment: BSK_LPS_TNFa: BioMAP Diversity Plus: LPS Assay for Tumour Necrosis Factor alpha (TNFa) Biomarker Activity (AID 2283085); details: primary human HUVEC with PBMC; actives raise or lower the signal;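 for AC50: TNFa protein level quantified by ELISA in the co-culture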
# Method in brief: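 Cells (umbilical vein endothelium plus peripheral blood mononuclear cells) were dosed with chemical, incubated 24 h, then TNFa was quantified by ELISA; values derive from bidirectional fitting with DMSO as baseline.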
# [4] = read-out: Vascular cell adhesion molecule 1 (VCAM1), VCAM1 (gene 7412); experiment: BSK_LPS_VCAM1: BioMAP Diversity Plus: LPS Assay for Vascular cell adhesion molecule 1 (VCAM1) Biomarker Activity (AID 2283086); details: primary human HUVEC with PBMC; actives raise or lower the signal
# Method in brief: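 Cells are dosed in an LPS-stimulated endothelial/mononuclear co-culture and, after 24 h, VCAM-1 is quantified by ELISA. Activity in either direction is fitted relative to the DMSO negative control.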
# [5] = read-out: CD38, CD38 (gene 952); experiment: BSK_SAg_CD38: BioMAP Diversity Plus: SAg Assay for CD38 Biomarker Activity (AID 2283087); details: primary human HUVEC with PBMC; actives raise or lower the signal
# Method in brief: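 CD38 quantified by ELISA (fluorescence) in a superantigen-activated endothelial cell–PBMC co-culture at 24 h post-dose. Activity fitted in both directions relative to DMSO; parallel SRB and Alamar Blue cytotoxicity read-outs.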
# [6] = read-out: CD40, CD40 (gene 958); experiment: BSK_SAg_CD40: BioMAP Diversity Plus: SAg Assay for CD40 Biomarker Activity (AID 2283088); details: primary human HUVEC with PBMC; actives raise or lower the signal
# Method in brief: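 HUVEC/PBMC co-culture, 24 h post-dose; CD40 by ELISA, fluorescence intensity; bidirectional fit vs DMSO negative control.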
# [7] = read-out: CD69, CD69 (gene 969); experiment: BSK_SAg_CD69: BioMAP Diversity Plus: SAg Assay for CD69 Biomarker Activity (AID 2283089); details: primary human HUVEC with PBMC; actives raise or lower the signal;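 for AC50: cell surface CD69 protein quantified by ELISA with fluorescence detection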
# Method in brief: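 Endothelial/PBMC co-culture; chemical added; 24 h incubation; CD69 ELISA with fluorescence detection; bidirectional fit vs DMSO.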
# [8] = read-out: Monocyte Chemoattractant Protein-1 (MCP1), CCL2 (gene 6347); experiment: BSK_SAg_MCP1: BioMAP Diversity Plus: SAg Assay for Monocyte Chemoattractant Protein-1 (MCP1) Biomarker Activity (AID 2283090); details: primary human HUVEC with PBMC; actives raise or lower the signal
# Method in brief: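 Values derive from bidirectional fitting of ELISA-measured MCP1 against DMSO controls. Readings were taken 24 h after dosing human vascular endothelial cells co-cultured with peripheral blood mononuclear cells under superantigen stimulation.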
# [9] = read-out: E-selectin (Homo sapiens) (UniProt P16581); experiment: BSK_SAg_Eselectin: BioMAP Diversity Plus: SAg Assay for Eselectin Biomarker Activity (AID 2283091); details: primary human HUVEC with PBMC; actives raise or lower the signal
# Method in brief: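 E-selectin ELISA readout at 24 h post-dosing in human umbilical vein endothelial cell/PBMC co-culture; gain or loss of signal fitted relative to DMSO baseline.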
# [10] = read-out: Monokine induced gamma interferon (MIG), CXCL9 (gene 4283); experiment: BSK_SAg_MIG: BioMAP Diversity Plus: SAg Assay for Monokine induced gamma interferon (MIG) Biomarker Activity (AID 2283092); details: primary human HUVEC with PBMC; actives raise or lower the signal
# Method in brief: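 Measures CXCL9 protein by ELISA in a human vascular primary-cell co-culture (umbilical vein endothelium with PBMC) 24 h after chemical addition. Activity is scored up or down from the DMSO control.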
# [11] = BSK_SAg_PBMCCytotoxicity: PBMC Cytotoxicity Assessment in the BioMAP Diversity Plus: SAg Assay (AID 2283093); details: primary human HUVEC with PBMC;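 note: fitted both ways against DMSO so a hit may be loss or gain of signal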;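 for AC50: PBMC superantigen activated with SEB plus TSST-1 one hour after compound addition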
# Method in brief: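 PBMC viability by Alamar Blue reduction, fluorescence read at 546/580 nm after 6 h dye exposure. Cells were dosed 1 h before SEB plus TSST-1 activation (20 ng/mL final each), then held 90 h; endothelial/PBMC human co-culture.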
# [12] = read-out: Interleukin-8 (IL8), CXCL8 (gene 3576); experiment: BSK_SAg_IL8: BioMAP Diversity Plus: SAg Assay for Interleukin-8 (IL8) Biomarker Activity (AID 2283094); details: primary human HUVEC with PBMC; actives raise or lower the signal
# Method in brief: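 Chemicals were dosed onto a human endothelial–PBMC co-culture, and IL-8 was quantified by ELISA after 24 h. Both increases and decreases were fitted relative to DMSO.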
# [13] = BSK_SAg_SRB: Viability Assessment in the BioMAP Diversity Plus: SAg Assay (AID 2283096); details: primary human HUVEC with PBMC;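 note: cells read one day after compound addition; hits may be either gain or loss of signal compared with DMSO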
# Method in brief: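 Compounds were added to a human vascular co-culture of umbilical vein endothelium and PBMC. After 24 h, parallel cultures were fixed with 10% TCA, stained with 0.1% sulforhodamine B and read at 560 nm. Gain or loss of signal was fitted relative to DMSO.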
# [14] = BSK_SAg_Proliferation: Cell Proliferation Assessment in the BioMAP Diversity Plus: SAg Assay (AID 2283095); details: primary human HUVEC with PBMC;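 note: relative cell number as total protein by SRB absorbance in sub-confluent culture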
# Method in brief: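 Absorbance of sulforhodamine B at 560 nm reports total protein in a human vascular endothelial/PBMC co-culture after 96 h chemical exposure. Gain or loss of signal is fitted in both directions against DMSO.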
# [15] = molecular target: human CYP2D6, CYP2D6 (gene 1565) (UniProt P10635); experiment: NVS_ADME_hCYP2D6: NovaScreen (NVS) CYP450-related Enzyme Activity (ADME) Assay for human CYP2D6 (AID 2283107; active = hit-call score of the fitted dose curve at least 0.9, where 1 is the maximum)
# Chain of human CYP2D6, CYP2D6 (gene 1565) (P10635 whole entry, looked up): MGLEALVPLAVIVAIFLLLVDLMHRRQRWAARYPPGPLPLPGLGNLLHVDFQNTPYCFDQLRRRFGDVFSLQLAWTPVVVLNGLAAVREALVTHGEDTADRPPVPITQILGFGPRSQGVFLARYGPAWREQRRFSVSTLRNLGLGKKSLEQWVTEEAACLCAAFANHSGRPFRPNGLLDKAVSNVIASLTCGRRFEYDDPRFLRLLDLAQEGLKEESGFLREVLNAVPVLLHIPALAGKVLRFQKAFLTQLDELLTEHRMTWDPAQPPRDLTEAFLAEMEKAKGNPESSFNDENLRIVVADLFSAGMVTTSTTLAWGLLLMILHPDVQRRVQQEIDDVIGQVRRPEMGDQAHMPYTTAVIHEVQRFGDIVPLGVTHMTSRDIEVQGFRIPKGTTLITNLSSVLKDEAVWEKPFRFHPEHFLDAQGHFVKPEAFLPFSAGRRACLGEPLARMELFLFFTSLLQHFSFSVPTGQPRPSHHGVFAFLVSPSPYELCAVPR
# Method in brief: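 Fluorescence intensity read 1 h post-dosing; insect-cell-expressed recombinant protein with fluorogenic substrate, no cells. Activity is scored as signal loss relative to acetonitrile baseline, first at a single 10 uM concentration in duplicate, then as concentration series for confirmed actives.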
# [16] = molecular target: human CYP19A1, CYP19A1 (gene 1588) (UniProt P11511); experiment: NVS_ADME_hCYP19A1: NovaScreen (NVS) CYP450-related Enzyme Activity (ADME) Assay for human CYP19A1 (AID 2283098; active = hit-call score of the fitted dose curve at least 0.9, where 1 is the maximum)
# Chain of human CYP19A1, CYP19A1 (gene 1588) (P11511 whole entry, looked up): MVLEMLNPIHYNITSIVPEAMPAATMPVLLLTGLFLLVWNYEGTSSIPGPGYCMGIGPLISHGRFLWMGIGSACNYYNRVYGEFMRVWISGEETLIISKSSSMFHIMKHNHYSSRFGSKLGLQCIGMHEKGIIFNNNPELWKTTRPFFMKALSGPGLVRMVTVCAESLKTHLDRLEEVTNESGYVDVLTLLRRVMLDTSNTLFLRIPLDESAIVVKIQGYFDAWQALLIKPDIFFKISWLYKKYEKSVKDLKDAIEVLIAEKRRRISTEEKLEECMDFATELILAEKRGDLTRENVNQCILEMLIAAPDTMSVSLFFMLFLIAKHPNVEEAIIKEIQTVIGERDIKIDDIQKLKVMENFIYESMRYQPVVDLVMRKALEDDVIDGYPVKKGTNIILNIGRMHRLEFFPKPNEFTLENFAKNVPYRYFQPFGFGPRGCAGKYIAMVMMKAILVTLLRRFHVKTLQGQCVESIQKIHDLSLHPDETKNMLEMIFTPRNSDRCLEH
# Method in brief: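 Fluorescence intensity read-out; activity taken as signal loss relative to acetonitrile vehicle. Extracted enzyme, specific substrate, no cells, 0.5 h exposure. Duplicate single-point screen at 10 uM, then concentration–response follow-up for actives.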
# Chain of Tumor necrosis factor (Homo sapiens) (P01375 whole entry, looked up): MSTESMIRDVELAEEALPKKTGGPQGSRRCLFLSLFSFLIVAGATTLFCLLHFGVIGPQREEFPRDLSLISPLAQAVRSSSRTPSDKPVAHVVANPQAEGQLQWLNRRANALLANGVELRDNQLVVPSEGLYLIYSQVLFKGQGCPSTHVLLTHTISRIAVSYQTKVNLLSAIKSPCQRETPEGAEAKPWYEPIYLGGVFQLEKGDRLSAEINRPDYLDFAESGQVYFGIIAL
# Chain of E-selectin (Homo sapiens) (P16581 whole entry, looked up): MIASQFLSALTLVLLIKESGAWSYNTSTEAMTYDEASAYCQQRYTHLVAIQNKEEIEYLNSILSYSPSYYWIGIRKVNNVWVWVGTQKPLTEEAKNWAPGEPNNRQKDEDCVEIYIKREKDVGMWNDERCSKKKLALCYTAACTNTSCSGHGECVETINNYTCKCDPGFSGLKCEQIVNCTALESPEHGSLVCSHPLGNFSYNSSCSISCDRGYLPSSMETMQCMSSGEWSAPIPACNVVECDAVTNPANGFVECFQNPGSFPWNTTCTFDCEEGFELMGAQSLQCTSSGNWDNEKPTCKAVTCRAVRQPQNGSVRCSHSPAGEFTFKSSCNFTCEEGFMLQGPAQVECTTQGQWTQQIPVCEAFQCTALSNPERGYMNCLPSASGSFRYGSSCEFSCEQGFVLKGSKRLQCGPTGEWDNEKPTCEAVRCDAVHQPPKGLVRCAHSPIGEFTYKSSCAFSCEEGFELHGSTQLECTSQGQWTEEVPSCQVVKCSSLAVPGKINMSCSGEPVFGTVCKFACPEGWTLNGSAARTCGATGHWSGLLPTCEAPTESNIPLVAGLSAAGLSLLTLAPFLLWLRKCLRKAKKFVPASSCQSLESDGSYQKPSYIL
compound,measurement,setting,value
CO[Si](C)(CCC(F)(F)C(F)(F)C(F)(F)C(F)(F)C(F)(F)C(F)(F)F)OC,outcome,[1],inactive
same,outcome,[2],inactive
same,outcome,[3],inactive
same,outcome,[4],inactive
same,outcome,[5],inactive
same,outcome,[6],inactive
same,outcome,[7],inactive
same,outcome,[8],inactive
same,outcome,[9],inactive
same,outcome,[10],inactive
same,outcome,[11],inactive
same,outcome,[12],inactive
same,outcome,[13],inactive
C=CC(=O)OCC(F)(F)C(F)(F)C(F)(F)COC(=O)C=C,AC50,[1],14.9 µM (active) and 8.27 µM (active)
same,AC50,[2],21.9 µM (active) and 20.2 µM (active)
same,AC50,[3],14.9 µM (active) and 15.7 µM (active)
same,AC50,[4],15.1 µM (active) and 8.51 µM (active)
same,AC50,[5],14.2 µM (active)
same,AC50,[6],16.3 µM (active) and 12.2 µM (active)
same,AC50,[7],8.7 µM (active) and 8.29 µM (active)
same,AC50,[8],22.5 µM (active) and 14 µM (active)
same,AC50,[9],8.53 µM (active) and 9.25 µM (active)
same,AC50,[10],19.3 µM (active) and 18.6 µM (active)
same,AC50,[11],14.2 µM (active) and 12.8 µM (active)
same,AC50,[12],14.2 µM (active) and 5.57 µM (active)
same,AC50,[14],6.99 µM (active) and 5.35 µM (active)
same,AC50,[13],43.7 µM (active) and 45.6 µM (active)
CN(C(=O)C(F)(F)C(F)(F)C(F)(F)F)[Si](C)(C)C,outcome,[1],inactive
same,outcome,[2],inactive
same,outcome,[3],inactive
same,outcome,[4],inactive
same,outcome,[5],inactive
same,outcome,[6],inactive
same,outcome,[7],inactive
same,outcome,[8],inactive
same,outcome,[9],inactive
same,outcome,[10],inactive
same,outcome,[11],inactive
same,outcome,[12],inactive
same,outcome,[13],inactive
CCN(CC)c1ccc2c(c1)Oc1cc(N(CC)CC)ccc1C21OC(=O)c2ccccc21,outcome,[1],inactive
same,AC50,[2],10 µM (active)
same,outcome,[3],inactive
same,outcome,[4],inactive
same,outcome,[5],inactive
same,outcome,[6],inactive
same,outcome,[7],inactive
same,outcome,[8],inactive
same,outcome,[9],inactive
same,outcome,[10],inactive
same,AC50,[11],6.68 µM (active)
same,AC50,[12],10 µM (active)
same,outcome,[13],inactive
O=C(O)C(F)(F)OC(F)(F)C(F)(F)OC(F)(F)C(F)(F)OC(F)(F)F,outcome,[1],inactive
same,outcome,[2],inactive
same,outcome,[3],inactive
same,outcome,[4],inactive
same,outcome,[5],inactive
same,outcome,[6],inactive
same,outcome,[7],inactive
same,outcome,[8],inactive
same,outcome,[9],inactive
same,outcome,[10],inactive
same,outcome,[11],inactive
same,outcome,[12],inactive
same,outcome,[14],inactive
same,outcome,[13],inactive
CC1=CC2C3C=CC(C3)C2C1C (stereo not given),outcome,[1],inactive
same,outcome,[2],inactive
same,AC50,[3],31.3 µM (active)
same,outcome,[4],inactive
same,outcome,[5],inactive
same,outcome,[6],inactive
same,outcome,[7],inactive
same,outcome,[8],inactive
same,outcome,[9],inactive
same,outcome,[10],inactive
same,outcome,[11],inactive
same,outcome,[12],inactive
same,outcome,[13],inactive
same,AC50,[15],2.84 µM (active)
CCOC(OCC)OCC,outcome,[16],inactive
Brc1nc2ccccc2s1,outcome,[1],inactive
same,outcome,[2],inactive
same,outcome,[3],inactive
same,outcome,[4],inactive
same,outcome,[5],inactive
same,outcome,[6],inactive
same,outcome,[7],inactive
same,outcome,[8],inactive
same,outcome,[9],inactive
same,outcome,[10],inactive
same,outcome,[11],inactive
same,outcome,[12],inactive
same,outcome,[13],inactive
